This is one part of a sample in which hits are shown more often than they occur.
TbPYK inhibitor: inhibitors of Trypanosoma brucei pyruvate kinase | Q57TT1 | TbPYK enzyme, Kinase-Glo Plus ATP luminescence, 45 min | Potency, µM (top dose mostly 76.8 µM), inactives show top-dose activity, negative = inhibition, actives largely listed as inhibitors | hit rate 0.12% among 410,000 | AID 624173; note: potency is the fitted concentration of half-maximal effect; % is set by controls: 0 for no effect and ±100 for the full control effect; nearly all actives have a fitted effect of over 50% in size
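ADP (130 uM final) triggers the TbPYK reaction after compound addition; incubation is 45 min at room temperature. Kinase-Glo Plus is then added and luminescence imaged. Normalized data are fitted to concentration-effect curves.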
Cycloheximide cs: counter-screen hit for Shiga toxin inhibitors, cycloheximide; AID 2314; cell reporter, cycloheximide protein synthesis inhibition counterscreen; max response, %; hit rate 12% among 300,000; in the data active = max response mostly above about 13%, no sharp cut-off; inactive = mostly below about 14%; note: read at 38.3 µM for the half of the compounds with a filed dose; 0% is about no effect
Shiga inhibitor: Shiga toxin inhibition; hit rate 9.2% among 290,000; inhibition, % at 38.7 µM; Vero cells, Shiga toxin protein synthesis inhibition reporter; AID 2315; in the data active = inhibition mostly above about 28%, no sharp cut-off; inactive = mostly below about 43%; note: 0% is about no effect
Sm TGR inh: S. mansoni TGR enzyme inhibition. Potency, µM (top dose mostly 114 µM), without a hit: top-dose activity change, negative = inhibition, most hits filed as inhibitors. AID 485364. hit rate 3% among 360,000. purified TGR, DTNB reduction, TNB absorbance 405 nm; note: potency is the fitted concentration of half-maximal effect; % is set by controls: 0 for no effect and ±100 for the full control effect; nearly all actives have a fitted effect of over 60% in size
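First, TGR (20 nM dispensed) and NADPH were mixed with compound. Second, a 15 min room-temperature incubation followed. Third, further NADPH and then DTNB were added to start the reaction. Finally, TNB absorbance was monitored kinetically.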
Giardia FBPA inh: inhibitors of Giardia lamblia fructose-1,6-bisphosphate aldolase. AID 2451. purified Giardia FBPA. A8B2U2. Potency, µM (top dose mostly 59.6 µM), for inactives: at the highest dose activity, negative = inhibition, hits mostly inhibitors. hit rate 0.71% among 290,000; note: potency is the fitted concentration of half-maximal effect; % is set by controls: 0 for no effect and ±100 for the full control effect; nearly all actives have a fitted effect of over 55% in size
Target sequence (A8B2U2 whole entry, looked up): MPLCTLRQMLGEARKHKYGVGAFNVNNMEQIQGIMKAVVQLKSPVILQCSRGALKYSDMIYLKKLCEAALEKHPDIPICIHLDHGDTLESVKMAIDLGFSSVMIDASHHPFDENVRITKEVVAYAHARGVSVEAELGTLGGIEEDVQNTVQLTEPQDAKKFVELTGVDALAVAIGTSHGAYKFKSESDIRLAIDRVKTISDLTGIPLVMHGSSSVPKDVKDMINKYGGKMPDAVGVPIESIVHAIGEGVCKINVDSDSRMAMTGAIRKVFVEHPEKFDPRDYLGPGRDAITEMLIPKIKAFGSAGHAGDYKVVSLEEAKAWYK
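Giardia FBPA (40 nM reagent) was preincubated 10 min at RT with compound (up to 57.5 uM final), then substrate plus GAPDH/TPI/NAD/arsenate coupling system with diaphorase/resazurin was added; resorufin fluorescence (525/598 nm) was read after 20 min.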
LmPK inh: blocks Leishmania mexicana pyruvate kinase activity | Q27686 | purified LmPK, Kinase-Glo ATP luminescence, 1 h | Potency, µM (series often up to 57.5 µM), without a hit: at the highest dose activity change, negative = inhibition, hits mostly inhibitors | hit rate 0.37% among 290,000 | AID 1721; note: potency is the fitted concentration of half-maximal effect; % is set by controls: 0 for no effect and ±100 for the full control effect
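Pyruvate kinase activity monitored as ATP production (luciferase luminescence). Conditions: 0.1 nM enzyme, 0.5 mM PEP, 0.1 mM ADP, 1 h, RT; normalized against uninhibited and no-enzyme wells.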
An asterisk follows results filed as active; ? = inconclusive; . = no result given; ! = not confirmed by another sample; [ ] = another dose, or the depositor's remark. Unless noted, calls come from the whole dose curve; as a rule, active = well fitted curve in the direction sought with a large enough effect; inconclusive = small, poorly fitted or top-dose-only effect, or another doubt; inactive = no such curve, though single readings can be large; an effect the other way counts as inactive or inconclusive.

SMILES | TbPYK inhibitor | Cycloheximide cs | Shiga inhibitor | Sm TGR inh | Giardia FBPA inh | LmPK inh
Cc1cccc(C)c1OCC(=O)Nc1cccc(C(=O)O)c1 | 2% | 41* | 92* | . | 21% | 3%
CN1C2CCC1CC(NC(=O)c1cc(Cl)cc3[nH]cnc13)C2 (stereo not drawn) | 1% | -2 | . | -1% | 0% | 0%
CCCCCC(=O)/C=C/[C@H]1[C@H](O)CC(=O)[C@@H]1C/C=C\CCCC(=O)O | . | . | . | . | 2% | .
O=C(N[C@H]1C/C=C\C[C@@H](CC(=O)N(CCO)Cc2ccccc2)C(=O)NC[C@H](c2ccccc2)OC1=O)OCC1c2ccccc2-c2ccccc21 | -2% | . | . | . | . | .
COc1ccc(S(=O)(=O)N(C)CC(=O)NCc2cccnc2)cc1 | 3% | 10 | 75* | -1% | -3% | -1%
CCCC/C=C/[C@H](c1ccccc1)[C@H](CO)Cc1ccc([N+](=O)[O-])cc1 | . | 6 | 16 | . | -3% | .
CCOc1ccc(-c2nc(C#N)c(NC3CC3)o2)cc1 | 0% | 42* | 117* | -21% | ? | 5%
COc1ccc(N2CCN(C(=O)c3ccc(NS(=O)(=O)c4cccc(F)c4)cc3)CC2)cc1 | 0% | 11* | 12 | 2% | -9% | -5%
Cc1ccc(-c2cc(C(F)F)nc(NCC3CCCO3)n2)cc1 (stereo not drawn) | -16% | 16* | 48* | -6% | 0% | 2%
CCN(CC)S(=O)(=O)c1ccc(/C=C/C(=O)OCC(=O)NNC(=O)c2ccc(OC)cc2)cc1 | -3% | . | . | -7% | . | .
Cc1ccc(SCC(=O)Nc2ccc3oc(-c4ccc(F)cc4)nc3c2)cc1 | -2% | . | . | -1% | . | .
O=S(=O)(O)OCC1OC(OC2(COS(=O)(=O)O)OC(COS(=O)(=O)O)C(OS(=O)(=O)O)C2OS(=O)(=O)O)C(OS(=O)(=O)O)C(OS(=O)(=O)O)C1OS(=O)(=O)O (stereo not drawn) | 0% | . | . | . | . | .
Cc1ccc(CCSc2ccc(F)cc2)cn1 | 1% | 15* | 64* | 10% | 0% | -1%
O=C(Nc1nccs1)c1ccc(-c2ccc([N+](=O)[O-])cc2)o1 | -3% | 26* | 120* | . | 3% | -5%
O=C(NC1CCCCC1)c1c[nH]c2ccc(S(=O)(=O)Nc3ccccc3F)cc2c1=O | 2% | . | . | 22% | . | .
Cn1cnnc1Sc1cc(N2CCN(S(=O)(=O)c3ccc(Cl)c(Cl)c3)CC2)ccc1[N+](=O)[O-] | -6% | -4 | 1 | -10% | 1% | 2%
O=C(Cc1ccc(S(=O)(=O)N2CCOCC2)s1)Nc1nc2c(s1)CCCC2 | 6% | 9 | 3 | ? | 16µM* | -1%
COc1ccc(C(C)=O)cc1COC(=O)c1ccc(S(=O)(=O)N2CCOCC2)cc1 | 3% | -5 | -7 | 18µM* | -1% | -1%
Cc1nc2ccc(NC(=O)c3ccc(Cl)c(NC(=O)c4cccs4)c3)cc2s1 | 3% | 20* | 51 | -31% | -3% | 1%
COc1ccc2c(c1)c(=O)oc1cc(O)ccc12 | 0% | 2 | -5 | -3% | 5% | 0%
Cc1cc(-c2cc(-c3ccccc3)on2)nc(NC2CCCC2)n1 | 4% | 21 | 34* | 15% | 2% | 3%
O=C(C=Cc1cccc(O)c1)c1ccccc1O | 4% | . | . | . | . | .
COc1cc2c(cc1NC(=O)C(C)NCc1ccccc1)oc1ccccc12 (stereo not drawn) | 3% | 64* | 76* | -12% | -6% | 7%
COc1ccccc1NC(=S)NNC(=O)c1ccccc1Br | -21% | 27* | 88* | -18% | 21% | -4%
COc1ccc2c(c1)O[C@@H](c1cccc(C(F)(F)F)c1)[C@H](OC(=O)N[C@H](C)C1CCCCC1)C2=O | . | . | . | . | 3% | .
SMILES | TbPYK inhibitor | Cycloheximide cs | Shiga inhibitor | Sm TGR inh | Giardia FBPA inh | LmPK inh
CCNC(=S)Nc1ccc(N(c2ccccc2)C(C)C)cc1 | 1% | 17* | 57* | -12% | -15% | 0%
COC(=O)c1cc(C)nc2c1c(=O)nc(SCc1ccccc1C)n2C1CC1 | -3% | . | . | 5% | . | .
Cc1cc(C(=O)NC2CC(C)(C)Cc3c2cnn3-c2ccc(F)cc2)no1 (stereo not drawn) | 2% | 18 | 37* | 6% | . | -1%
COc1ccc(NC(=O)C2=C(C)Nc3nc(SCc4ccccc4)nn3C2c2cc(OC)ccc2OC)cc1 (stereo not drawn) | -6% | . | . | ? | . | .
CC1=C(C(=O)N(C(C)C)C(C)C)CC(CC(=O)NCc2cccs2)C(=O)N1Cc1ccc(C(C)(C)C)cc1 (stereo not drawn) | -5% | . | . | . | . | .
COc1ccc(C(=O)OC(C)CN2CCN(C)CC2)cc1OC (stereo not drawn) | 2% | 4 | 10 | -24% | -17% | -1%
CCC1=C2CC[C@H]3C(=O)N(C)C(=O)[C@H]3[C@H]2[C@@]2(Cc3ccccc3)C(=NCCc3c[nH]c4ccccc34)OC(=O)N2C1=O | . | . | . | . | 2% | .
O=C(NCc1ccco1)C(=O)c1c[nH]c2ccccc12 | -11% | 31* | 54* | -4% | 2% | -1%
COc1ccc2c(c1)CCc1c(C(=O)Nc3c(C)nn(Cc4ccccc4)c3C)noc1-2 | -3% | -3 | -11 | 89µM*! | -7% | 9%
CCOC(=O)c1sc(N2C(=O)c3oc4ccccc4c(=O)c3C2c2ccc(C(C)(C)C)cc2)nc1C (stereo not drawn) | 1% | . | . | 3% | . | .
Cn1sc(NC(=O)c2cccc(Cl)c2)nc1=O | -5% | 16 | 51* | 6% | -15% | -16%
CN(C(=O)c1ccc(NC(=O)Cc2ccc(NC(=O)C3CCN(S(=O)(=O)c4cccc([N+](=O)[O-])c4)CC3)cc2)cc1)C1CCCC1 | 0% | . | . | . | . | .
CCOc1ccc(/C=C2\SC(=S)NC2=O)cc1OC | -10% | 14* | 41* | -8% | 8% | 14µM*
c1ccc(OCCn2c(COc3ccccc3)nc3ccccc32)cc1 | -1% | . | . | -5% | . | .
COc1ccc2oc(=O)c(C(=O)Nc3cccc(C)c3)cc2c1 | 8% | 43* | 49* | 16% | 2% | 4%
COc1ccc2nc(NC(=O)CN3C(=O)NC4(CCCCC4)C3=O)sc2c1 | 0% | 17* | 34 | -1% | . | -9%
COc1ccccc1CCC(=O)NNC(=O)c1cccs1 | -2% | . | . | . | . | .
COc1cc(/C=N/Nc2ccc(C(F)(F)F)cn2)cc(OC)c1O | -2% | 7 | 22 | -26% | -6% | 0%
O=C(Nc1c(Cl)cccc1Cl)c1ccc(-c2ccccc2)cc1 | -4% | 12 | 16 | 8% | -1% | 3%
Cc1cc(C)cc(OCC(=O)N2CCC(c3nc4ccccc4o3)CC2)c1 | -2% | . | . | 2% | . | .
CCc1ccc(Nc2cnn(-c3nc4ccccc4s3)c(=O)c2Cl)cc1 | 2% | 71* | 84* | -11% | 0% | 1%
Cc1cc(OCCN2CCOCC2)ccc1Cl | 4% | 32* | 138* | -13% | ? | -5%
COc1ccc(CC(=O)N/N=C/c2cccs2)cc1OC | 1% | -2 | -4 | -2% | -1% | 3%
O=C(CCC(=O)N1CCN(c2ccccn2)CC1)c1ccc(Cl)s1 | 0% | . | . | ? | . | .
COC(=O)c1c(NC(C)=O)sc2c1CCN(Cc1ccccc1)C2 | -8% | -4 | -4 | 0% | ? | -2%

Screens (PubChem)
